Data published in PubChem BioAssay (EPA / NIEHS).
Inconclusive results are not listed. Calls of active or inactive are those of the source. How the source made its calls: active means hit-call score of the fitted dose curve at least 0.9, where 1 is the maximum; inconclusive means response in the unintended direction; inactive means score below 0.9.

Assay: TOX21_TRB_BLA_Agonist_Followup_viability: Viability Assessment in the Tox21 Thyroid Hormone Receptor beta Agonism Beta-lactamase (BLA) Follow-Up Assay (AID 2283956)
From the text: The GeneBLAzer TRb-UAS-bla HEK293T assay kit for human TRb (ThermoFisherScientific Catalog No. K1684) was used as a secondary assay for specificity (TRb-bla). This assay contained the ligand-binding domain (LBD) of the human TRb fused to the DNA-binding domain of GAL4 stably integrated in the GeneBLAzer UAS-bla HEK293Tcell line. The reporter gene, b-lactamase, is under the transcriptional control of a UAS that binds the GAL4 DNA-binding domain. A cell viability assay was run in parallel for these cells as well using the CellTiter-Glo viability assay kit.TOX21_TRB_BLA_Agonist_Followup_viability is a component of the TOX21_TRB_BLA_Agonist_Followup assay. This component measures cell viability using the CellTiter-Glo Luciferase-coupled ATP quantitation.The assay component endpoint TOX21_TRB_BLA_Agonist_Followup_viability was analyzed with bidirectional fitting relation to DMSO as the negative control and baseline of activity. Using a type of viability reporter, loss-of-signal activity can be used to understand changes in viability. To generalize the intended target to other relatable targets, this assay endpoint is annotated to cell cycle, where the subfamily is cytotoxicity.
Cell Media Required: Growth (90% DMEM/F-12, 10% Fetal Bovine Calf Serum, 100U/ml Penicillin, 100 ug/ml Streptomycin), Assay (10ng/mL sodium selenite, 10 ug/mL humanapo-transferrin, 10 uM ethanolamine, 10 ug/mL insulin, 500 ug/mL bovine serum albumin (BSA))Assay Protocol: TRb-bla cells were dispensed at 3,000 cells/well in 5 uL of the assay medium containing phenol red-free DMEM with 2% charcoal-stripped FBS in 1,536-well black-wall/clear-bottom plates using an FRD. After 5-h incubation at 37C/5% CO2 for cell attachment to the well bottom, 23nL of follow-up compounds dissolved in DMSO, 11 concentrations in triplicate, and the positive control (T3; agonist format) were transferred to the assay plates using a Pintool station. The assay plates were incubated at 37C/5% CO2 for 18h. One microliter LiveBLAzer FRET-B/G CCF4-AM substrate was added to each well using an FRD. After 2-h incubation at room temperature, the fluorescence intensity was measured using an Envision plate reader. Data were expressed as the ratio of 460:530nm. The cytotoxicity of the compounds was measured in the same plates by adding 4 uL of CellTiter-Glo reagent to each well and incubating the plates at room temperature for 30 min. The luminescence intensity was measured using a ViewLux plate reader.For the luciferase reporter gene assay, 5 uL/well (agonist format) and 4 uL/well (antagonist format) ONE-Glo reagent (Promega Corporation) was added using an FRD and after 30-min incubation at room temperature, the luminescence intensity was measured using a ViewLux plate reader. Data were expressed as relative fluorescence units (cell viability assay) and relative luminescence units (luciferase reporter assay).

| SMILES | outcome |
| --- | --- |
| Oc1ccccc1 | inactive |
| Nc1ccc(S(=O)(=O)Nc2nccs2)cc1 | inactive |
| C=C(c1ccc(C(=O)O)cc1)c1cc2c(cc1C)C(C)(C)CCC2(C)C | inactive |
| N[C@@H](Cc1cc(I)c(Oc2cc(I)c(O)c(I)c2)c(I)c1)C(=O)O | inactive |
| COC(=O)c1ccc(I)cc1S(=O)(=O)NC(=O)Nc1nc(C)nc(OC)n1 | inactive |
| CC1=C(/C=C/C(C)=C/C=C/C(C)=C/C(=O)O)C(C)(C)CCC1 | inactive |
| O=C(O)Cc1cc(I)c(Oc2cc(I)c(O)c(I)c2)c(I)c1 | inactive |
| CCCN(CCC)C(=O)SCC | inactive |
| CC(C)=CCC/C(C)=C\CO | inactive |
| Nc1ncn([C@H]2C[C@H](O)[C@@H](CO)O2)c(=O)n1 | inactive |
| CC(C)(C)c1cc(C(C)(C)C)c(O)c(C(C)(C)C)c1 | inactive |
| COc1cc(C)c(/C=C/C(C)=C/C=C/C(C)=C/C(=O)O)c(C)c1C | inactive |
| CCCCCCCCCCC | inactive |
| CC(=O)Nc1ccc(C(=O)CCl)cc1 | inactive |
| CC1=C(/C=C/C(C)=C\C=C\C(C)=C\C(=O)O)C(C)(C)CCC1 | inactive |
| Nc1ccc(S(N)(=O)=O)cc1 | inactive |
| COc1ccc(OC)c([C@@H](O)[C@H](C)N)c1 | inactive |
| O=C(c1ccccc1)c1ccc(O)cc1O | inactive |
| O=C(O)Cc1cc(I)c(Oc2ccc(O)c(I)c2)c(I)c1 | inactive |
| CC(=O)OCCC(C)CC(C)(C)C (stereo not given) | inactive |

| SMILES | outcome |
| --- | --- |
| O=C(O)CCCCCCNC1c2ccccc2CCc2ccccc21 | inactive |
| NCC(=O)CCC(=O)O | inactive |
| NC(CO)(CO)CO | inactive |
| O=Cc1ccccc1S(=O)(=O)O | inactive |
| CNC(=O)ON=C(CSC)C(C)(C)C | inactive |
| CC(C)(C)CC(C)(C)c1ccc(O)c(Cc2ccc(Cl)cc2Cl)c1 | inactive |
| CSCC[C@H](NC(=O)[C@H](Cc1ccc(OS(=O)(=O)O)cc1)NC(=O)[C@@H](N)CC(=O)O)C(=O)NCC(=O)N[C@@H](Cc1c[nH]c2ccccc12)C(=O)N[C@@H](CCSC)C(=O)N[C@@H](CC(=O)O)C(=O)N[C@@H](Cc1ccccc1)C(N)=O | inactive |
| Cc1cc(C)nc(NS(=O)(=O)c2ccc(N)cc2)n1 | inactive |
| C=C(NC(=O)C(=C)NC(=O)c1csc(C2=NC3c4csc(n4)C4NC(=O)c5csc(n5)C(C(C)(O)C(C)O)NC(=O)C5CSC(=N5)/C(=C/C)NC(=O)C(C(C)O)NC(=O)c5csc(n5)C3(CC2)NC(=O)C(C)NC(=O)C(=C)NC(=O)C(C)NC(=O)C(C(C)CC)NC2C=Cc3c(C(C)O)cc(nc3C2O)C(=O)OC4C)n1)C(N)=O (stereo not given) | inactive |
| CC(CCO)CCCC(C)(C)O (stereo not given) | inactive |
| CCCCCCC(C)O (stereo not given) | inactive |
| CCCCCCC(O)CO (stereo not given) | inactive |
| CC(C)CC(=O)O | inactive |
| CC(C)CCCCCCCOC(=O)c1ccccc1C(=O)OCCCCCCCC(C)C | inactive |
| Cc1cc(-n2c(=O)[nH]c(=O)n(C)c2=O)ccc1Oc1ccc(S(=O)(=O)C(F)(F)F)cc1 | inactive |
| CCC(C)c1cc(C(C)(C)C)c(O)c(C(C)(C)C)c1 (stereo not given) | inactive |
| CC1=C(/C=C/C(C)=C/C=C/C(C)=C\C(=O)O)C(C)(C)CCC1 | inactive |
| CCNc1nc(N)nc(Cl)n1 | inactive |
| C[C@]12CC[C@H]3C(=CCc4cc(O)ccc43)[C@@H]1CCC2=O | inactive |
| N[C@@H](Cc1ccc(Oc2cc(I)c(O)c(I)c2)c(I)c1)C(=O)O | inactive |
